{"source": "paper PMC5540273", "about": "(PLoS ONE, 2017);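 note: KINOMEscan kinase panel screen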"}
{"system": "ACVR2A", "settings": "concentration: 1 μM,replicates: in singlicate; n = 1", "units": {"%Inh": "%"}}
{"smiles": "CCn1c(-c2nonc2N)nc2cncc(CNC3CCNCC3)c21.Cl", "note": "[SB-747651]", "%Inh": 0}
{"smiles": "Cc1ccc(C(=O)Nc2ccc(Oc3ccc4nc(NC(=O)C5CC5)cn4c3)c(F)c2)c(=O)n1-c1ccccc1", "%Inh": 0}
{"smiles": "Cl.c1ccc(Oc2ccc(Nc3ccnc4cc(-c5ccc(CN6CCNCC6)o5)ccc34)cc2)nc1", "note": "[GW567142]", "%Inh": 0}
{"smiles": "Nc1nccc(-c2ccc3c(N)n[nH]c3c2)n1", "note": "[GSK1034945]", "%Inh": 0}
{"smiles": "O=C(Nc1cccc(C(F)(F)F)c1)c1cccc(Oc2ccc3nccn3n2)c1", "%Inh": 24}
{"smiles": "CCNCC(Cc1ccccc1)NC(=O)c1cc(Br)c(-c2ccnc3[nH]ccc23)s1.Cl.Cl", "note": "(centres unmarked) [GSK1383280]", "%Inh": 0}
{"smiles": "Cl.Nc1n[nH]c2cc(-c3ccccn3)ccc12", "note": "[GSK2189892]", "%Inh": 0}
{"smiles": "O=C1NCCc2[nH]c(-c3ccncc3)cc21", "%Inh": 40}
{"smiles": "CS(=O)c1ccc(-c2coc3ccc(-c4n[nH]c(=O)o4)cc23)cc1", "note": "(centres unmarked)", "%Inh": 8}
{"smiles": "Cc1ccn2nc(-c3ccc(F)cc3)c(-c3ccncc3)c2c1.Cl", "note": "[GW457859]", "%Inh": 0}
{"smiles": "Cn1ccc2ncnc(Oc3ccc(NC(=O)Nc4cnn(C(C)(C)C)c4)c(Cl)c3)c21", "%Inh": 0}
{"smiles": "Cn1ccc2ncnc(Oc3ccc(NC(=O)Nc4cccc(C(F)(F)F)c4)c(F)c3)c21", "%Inh": 32}
{"smiles": "COc1cc2ncn(-c3cc(OCC4CCCCC4)c(C(N)=O)s3)c2cc1OC", "note": "[GSK204559]", "%Inh": 18}
{"smiles": "COC(=O)Nc1nc2cc(Oc3ccc(NC(=O)Nc4cc(C(F)(F)F)ccc4Cl)cc3)ccc2[nH]1.Cl", "note": "[GW697465]", "%Inh": 0}
